# In PubChem BioAssay AID778 (Sanford-Burnham Center for Chemical Genomics, 2007):
# The whole screen tested about 96,000 compounds, of which about 20,000 (21%) were called active. Not all results are given here. Unmarked numbers belong to inactive results.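 Rule for the calls: active = CYP2C19 inhibition above a set limit at 5 µM in the primary screen (cut at about 50% in these data); inactive = the rest.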
# Biological target: Cytochrome P450 2C19 (Homo sapiens) (UniProt P33261)
# Test: blockers of cytochrome P450 2C19 activity – biochemical, luminescence, ADME assay, primary screen (AID 778);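 note: plate controls were negative control wells for no effect and 2.5 mM tranylcypromine positive control for full effect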
# Details: CYP2C19 Supersomes, luciferin-H EGE luminescence, 30 min; at 5 µM; stronger effect = higher value
# Sequence of Cytochrome P450 2C19 (Homo sapiens) (P33261 whole entry, looked up): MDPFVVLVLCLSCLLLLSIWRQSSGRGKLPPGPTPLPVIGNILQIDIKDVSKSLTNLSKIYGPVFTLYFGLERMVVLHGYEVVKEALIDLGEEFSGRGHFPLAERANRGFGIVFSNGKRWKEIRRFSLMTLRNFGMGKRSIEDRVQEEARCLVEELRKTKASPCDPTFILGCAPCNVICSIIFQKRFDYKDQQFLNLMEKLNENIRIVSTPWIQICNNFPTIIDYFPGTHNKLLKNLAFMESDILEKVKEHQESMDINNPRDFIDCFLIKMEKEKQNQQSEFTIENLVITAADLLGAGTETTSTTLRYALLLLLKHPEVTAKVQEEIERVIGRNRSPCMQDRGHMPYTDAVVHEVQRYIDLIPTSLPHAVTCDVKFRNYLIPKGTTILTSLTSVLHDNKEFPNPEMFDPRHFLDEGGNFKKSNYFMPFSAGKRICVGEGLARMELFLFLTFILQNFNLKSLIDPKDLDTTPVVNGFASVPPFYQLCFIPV
row,SMILES,inhibition
1,CCCS(=O)(=O)N1CCCC(C(=O)N2CCN(c3ccccc3)CC2)C1 (stereo not drawn),-4.5%
2,O=C(Nc1ccc2c(c1)OCCO2)c1ccc(Cl)c(S(=O)(=O)N2CCCCC2)c1,96.4% (active)
3,Cc1ccc(N2CCN(c3ccc(C)cc3)C2c2ccccn2)cc1,27.1%
4,COc1cc(C(=S)N2CCOCC2)cc(OC)c1OC(=O)c1cc([N+](=O)[O-])c(C)c([N+](=O)[O-])c1,-0.1%
5,c1n[nH]c(NCc2ccc3c(c2)OCO3)n1,-7.6%
6,C=CCOc1c2ccc(C(=O)N(CC)c3ccc(OC)cc3)cc2nn1C,44.1%
7,CS(=O)(=O)c1ccc2nc(NC(=O)CN3CCCCCC3)sc2c1,-6%
8,O=C(CS(=O)(=O)Cc1ccccc1)Nc1cccnc1,6.9%
9,CCOC(=O)c1c(NC(=O)CCl)sc(C(=O)N(CC)CC)c1C,56.1% (active)
10,CC(C)(C)c1cc2cccnc2n1Cc1ccccc1,13.8%
11,O=C(CSc1nnc(Cn2cnc3ccccc32)o1)c1ccccc1,6.9%
12,Cc1nc2ccc(S(=O)(=O)NCC(=O)O)cc2s1,-10.3%
13,CCOC(=O)NC(C(F)(F)F)(C(F)(F)F)P(=O)(c1ccccc1)c1ccccc1,-3.8%
14,Cc1nc2nc(C)c(CCC(=O)N3CCN(c4ccccc4)CC3)c(C)n2n1,7.2%
15,c1ccc(-c2[nH]ncc2-c2nc3ccccc3[nH]2)cc1,31.2%
16,COc1cccc(Nc2ncccc2C(=O)O)c1,-9.2%
17,Cc1ccc(S(=O)(=O)N2CCOCC2)cc1C(=O)NCc1ccc(F)cc1,15.3%
18,COc1ccc(C(=O)Nc2ccccc2C(=O)N/N=C/c2ccc(O)c(OC)c2)cc1,87.2% (active)
19,O=c1c2[nH]c3ccc(Cl)cc3c2ncn1Cc1ccccn1,10.9%
20,O=C(Cc1nn[nH]n1)NCCC1=CCCCC1,-1.9%
21,COc1ccc(-n2c(SCC(=O)Nc3ccc4c(c3)OCO4)nnc2C(C)N2CCCCC2)cc1 (stereo not drawn),16.9%
22,Cc1onc(-c2ccccc2Cl)c1C(=O)NCCn1ccc2ccccc21,83.5% (active)
23,O=C(CCCCCn1c(=O)[nH]c2ccccc2c1=O)NCCc1c[nH]c2ccccc12,71.7% (active)
24,Cc1ccc(S(=O)(=O)c2nc(NCCCn3ccnc3)sc2Cl)cc1,99.4% (active)
25,COc1ccc2c(c1)CCc1c(C(=O)N3CCCC3)noc1-2,4.9%
26,COc1ccc(C(=O)n2nc(-c3ccc(Cl)cc3)nc2N)cc1OC,1.7%

row,SMILES,inhibition
1,COc1ccc(C(C)=O)cc1CN1C(=O)NC2(CCCCC2C)C1=O (stereo not drawn),33.8%
2,FC(F)(F)COc1nc(N2CCCCC2)nc(N2CCNCC2)n1,-9.3%
3,CCOC(=O)C1=C(c2ccccc2)O/C(=C(/C(=O)OC)C(F)(F)F)S1,11.1%
4,COc1ccc(C)cc1-n1nnnc1SCC(=O)c1cc(C)n(Cc2ccco2)c1C,98.7% (active)
5,CCOc1ccc(NC(=O)CC2NCCNC2=O)cc1 (stereo not drawn),1.1%
6,CCOC(=O)c1cnc2sccn2c1=O,-11.8%
7,Cc1c(NC(=O)c2cc(-c3ccc(Cl)s3)nc3ccccc23)c(=O)n(-c2ccccc2)n1C,18.3%
8,Cc1cccc(CCNS(=O)(=O)c2ccc(S(=O)(=O)NC3CCCC3)cc2)c1,67.1% (active)
9,CCN(CC)C(=O)CSc1nnc(-c2ccc(S(=O)(=O)NCc3ccccc3Cl)cc2)o1,65.4% (active)
10,COc1ccc(CCn2c(=N)c(C(=O)NCc3ccco3)cc3c(=O)n4cccc(C)c4nc32)cc1,25.7%
11,CC(=O)N1CCN(CCN=CC2=C(O)CC(C)(C)CC2=O)CC1,-18.4%
12,COc1c(Cl)cc(C(=O)Nc2ccc(Cl)cn2)cc1Cl,3.2%
13,CN1C2CCC1/C(=C\c1ccccc1Cl)C(=O)/C2=C\c1ccccc1Cl,-12.1%
14,CCOC(=O)C1Sc2[nH]c(=O)sc2C(c2ccc(Cl)cc2)C1C(=O)OCC (stereo not drawn),24.6%
15,Cc1cc(=O)n2nc(N3CCCC(C(=O)NCCC4=CCCCC4)C3)sc2n1 (stereo not drawn),35.1%
16,CCOCCn1c(C(C)C)nc2ccccc21,15.5%
17,CCc1ccc(-c2cc(C(=O)NCc3ccco3)c3ccccc3n2)s1,11.6%
18,COc1cc(-c2nn3c(-c4cccc(C)c4)nnc3s2)cc(OC)c1OC,79.2% (active)
19,COc1ccccc1NC1=NC2(CCCC2)N=C(N)N1,-6%
20,CCOC(=O)c1[nH]c2ccccc2c1N=C(C)N(CC)CC,-9.4%
21,CCn1c(SCC(=O)c2ccc3ccccc3c2)nnc1-c1cccs1,15.7%
22,CCn1c(CNc2ccc(OC)cc2)nnc1SCC(=O)c1ccc(OC)cc1,33.9%
23,CCOC(=O)C1CCN(C(=O)COc2cc(C)c(Br)c(C)c2)CC1,86.3% (active)
24,CCCCN(CC)CCNC(=O)c1[nH]c(C)c(C(C)=O)c1C,-8%
25,CCCCSc1nnc(-c2ccc(C)cc2)o1,49.4%
26,CCOC(=O)c1[nH]c2c(c1C)C(=O)CC(c1ccc(N(C)C)cc1)C2 (stereo not drawn),6.7%

row,SMILES,inhibition
1,CC(C)(C)NC(=O)Cn1nnc(-c2ccccc2Cl)n1,45%
2,CC(=O)c1cc(C#N)c(SCC(=O)C(C)(C)C)nc1C,34.4%
3,Cn1c(=O)cc(SCC(=O)N2CCN(C(=O)c3ccco3)CC2)c2ccccc21,-17%
4,Cc1nnc(SCC(=O)NCCOc2ccc(Cl)cc2)n1-c1ccccc1,95.6% (active)
5,NC(=O)COc1ccc2c3c(c(=O)oc2c1)CCCCC3,-3.8%
6,CCOC(=O)CSc1nccc(N(C)C)c1C#N,25.5%
7,Nn1cnnc1N/N=C/c1cc([N+](=O)[O-])c(Cl)cc1Cl,15.9%
8,FC(F)(F)c1cccc(-c2cc3ccccc3nc2N2CCCC2)c1,16.1%
9,COc1ccccc1CNC(=O)C1CCN(S(C)(=O)=O)CC1,2.2%
10,CCOC(=O)Cn1c(N)c(C(=O)OC)sc1=S,26.8%
11,Cc1ccc(C(=O)N2CCN(C3CCCCC3)CC2)s1,52.8% (active)
12,CCOC(=O)C1=C(C)NC(C)=C(C(=O)OCC)C1C1=COCCO1,88.8% (active)
13,CC(C)C(NC(=O)c1cccc(S(=O)(=O)N2CCOCC2)c1)C(=O)NCCc1ccccn1 (stereo not drawn),-13.9%
14,Cc1ccc(-n2ncc3c(N4CCN(c5ccc(F)cc5)CC4)ncnc32)c(C)c1,-22.2%
15,C/C=C/C(=O)OCC(=O)Nc1ccc(F)cc1Cl,16.4%
16,COC(=O)c1sc2ncccc2c1OCc1ccc(Cl)cc1Cl,-1.5%
17,COC(=O)C1C(=O)c2c([nH]c(C(=O)OCCSC)c2C)CC1C (stereo not drawn),10.1%
18,CCSc1nc(C)nc2c1oc1ccccc12,15.2%
19,CCOC(=O)Nc1ccc2c(c1)N(C(=O)CCN1CCN(CCO)CC1)c1ccccc1CC2,-24.8%
20,CCCCCNC(=O)Cc1ccc(OC)cc1,92.4% (active)
21,CCCNC(=O)N1CCN(C(=O)NCCC)CC1,4.5%
22,CCOC(=O)c1cnc(-c2ccccc2)nc1Oc1ccc(C)cc1,35.2%
23,O=C(COc1cccc(-n2cnnn2)c1)NCCC1=CCCCC1,89.3% (active)
24,COc1cc2c(cc1OC)C(c1ccncc1)CC(=O)N2 (stereo not drawn),16.4%
25,COc1ccc(C(=O)Nc2nc(-c3ccc(OC)cc3)c(-c3ccc([N+](=O)[O-])cc3)s2)cc1,6.9%
26,CN1OC(COC(=O)c2ccc(Cl)cc2)CC1c1ccccc1 (stereo not drawn),74.5% (active)

row,SMILES,inhibition
1,CC(C)c1ccc(Nc2ncccc2C#N)cc1,22.2%
2,O=C(c1ccc(Cl)c(Cl)c1)N1CCCC1,15.1%
3,CCN(CC)P(=O)(/C(Cl)=C\Nc1c(C)n(C)n(-c2ccccc2)c1=O)N(CC)CC,-1.6%
4,CCNC(=S)NNC(=O)Cc1ccccc1,18.2%
5,Cc1cc(Oc2ccccc2)nc(N2CCOCC2)n1,94.5% (active)
6,CCCc1nnc(NC(=O)c2cccs2)s1,7.8%
7,Cc1cc2ncn(CCCCOc3ccccc3)c2cc1C,40.1%
8,Cc1cccc(NC(=O)c2cc(N3C(=O)CCC3=O)ccc2Cl)n1,14.7%
9,COCCn1c(=O)[nH]c2cc(C(=O)NCc3cccnc3)ccc2c1=O,3.1%
10,CC(C)(C)NC(=O)COc1ccc(CNc2ccc3[nH]c(=O)[nH]c3c2)cc1,11.8%
11,CCC(C)(C)n1nnnc1C(c1ccccc1OC)N1CCSCC1 (stereo not drawn),11.4%
12,CCOc1cc(C(=O)Nc2ncccn2)cc(OCC)c1OCC,7.1%
13,Cc1cc(Cl)ccc1N1C(=O)CC(SCCC(=O)O)C1=O (stereo not drawn),7.1%
14,COc1ccccc1C(=O)Nc1nc2nc(-c3ccccc3)cc(=O)n2[nH]1,7.1%
15,CCOC(=O)c1cc(C)sc1NC(=O)C1CCC1,54.6% (active)
16,Cc1ccc(C)c(NC(=O)C2CC(=O)N(C(C)C)C2)c1 (stereo not drawn),-10.6%
17,O=[N+]([O-])c1cccc(-c2nnc3c4ccccc4c4ccccc4n23)c1,5%
18,CN1/C(=C\C(=O)c2oc3ccccc3c2N)C(C)(C)c2ccccc21,47.9%
19,CCC(C)n1[nH]c(=O)c2c(C)cc(C)nc21 (stereo not drawn),10.9%
20,CNC(=O)Nc1cc(C(C)(C)C)no1,32.3%
21,COc1cc2ccccc2cc1C(=O)Nc1ccc(S(=O)(=O)Nc2cc(C)on2)cc1,-10.1%
22,CS(=O)(=O)c1ccc2nc(NC(=O)C3C4C=CC(C4)C3C(=O)O)sc2c1 (stereo not drawn),0.7%
23,CCOc1ccc2nc(SC(CC)C(=O)Nc3cc(C)on3)sc2c1 (stereo not drawn),0.6%
24,O=C(Nc1c(C(=O)N2CCCCC2)cnn1-c1ccccc1)c1ccco1,-7.8%
25,O=C(OCC(O)C(O)COC(=O)c1ccccc1)c1ccccc1 (stereo not drawn),83.5% (active)
